CBX7 inh – inhibitors of human CBX7 binding to H3K27me3 peptide. O95931. AlphaScreen His6-CBX7 / biotin-H3K27me3 peptide binding; hits give low values. normalised signal (fraction of DMSO) (no concentration beside the values). hit rate 1.1% among 66,000; in the data active = normalised signal below about 0.5
Target sequence (O95931 whole entry, looked up): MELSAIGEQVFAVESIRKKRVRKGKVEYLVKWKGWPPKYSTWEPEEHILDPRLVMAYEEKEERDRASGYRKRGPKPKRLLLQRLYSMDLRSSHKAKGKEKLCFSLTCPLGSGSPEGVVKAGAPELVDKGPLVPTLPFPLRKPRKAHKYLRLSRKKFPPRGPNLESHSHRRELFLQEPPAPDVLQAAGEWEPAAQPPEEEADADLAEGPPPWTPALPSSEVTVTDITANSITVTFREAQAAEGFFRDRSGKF
An asterisk follows results filed as active; ! = repeats disagree. Many of the other results were omitted from the sample, so hits are more common in it than they were.

SMILES	CBX7 inh
Brc1ccc(Nc2nc(-c3ccc(Br)cc3)cs2)cc1	0.66
O=C(Nc1ccc(F)c(F)c1)C1CCCN(S(=O)(=O)c2ccc(Br)s2)C1 (stereo not drawn)	1.5
Cc1nc2c(C(=O)N3CCC(Cc4ccccc4)CC3)c[nH]n2c(=O)c1Cc1ccc(Cl)cc1	1.1
COc1ccc(O)c(-c2nc3ccccc3nc2-c2ccccc2)c1	0.61
COc1ccc(OC)c(NC(=O)c2cc3c(-c4ccc(Cl)cc4)nn(C)c3s2)c1	0.87
Cc1ccc(-c2nc3ncccc3o2)cc1NC(=O)c1ccccc1F	0.83
COCCCNC(=O)c1cc(Nc2cc(C)ccc2C)nc2ccccc12	0.98
Cc1ccccc1Nc1nc(-c2c(C)nc3sccn23)cs1	0.4*!
CC(C)(C)c1ccc2c(c1)N(CC(=O)NCc1cccs1)C(=O)CO2	0.19*
COc1ccc(NC(=O)Cn2c(SCc3ccccc3F)nc3ccncc32)cc1OC	0.96
O=S(=O)(c1ccc(Cl)cc1)N(CCCN1CCOCC1)Cc1cccs1	0.49*
Cc1ccc2oc(-c3ccc(C)c(NC(=O)c4cccc5c(Br)cccc45)c3)nc2c1	1.1
COc1ccc(Cl)cc1NC1c2ccccc2C(=O)N1Cc1ccccc1 (stereo not drawn)	0.53
CCc1ccc(-c2nc(CN3CCC(C(=O)NC4CCCCCCC4)CC3)c(C)o2)cc1	0.98
CCOc1cc2occ(Oc3ccccc3)c(=O)c2cc1CC	1.1
CCOC(=O)c1cnc2ccc(Br)cc2c1Nc1ccc2c(c1)OCCO2	0.84
COc1ccccc1C(NC(=O)C(C)C)c1cc(Cl)c2cccnc2c1O (stereo not drawn)	0.71
CCOC(=O)c1cnc2c(C)cc(Cl)cc2c1Nc1cccc(OC)c1	1.1
CCCOc1ccc(-c2cc(C(=O)O)c3cc(Cl)ccc3n2)cc1	0.83
Cc1ccc(C)c(N2CC(c3nc4ccccc4n3CCOc3ccccc3)CC2=O)c1 (stereo not drawn)	0.7
CCn1c(C(=O)N2CCC(C(=O)N3CCN(c4cccc(C)c4)C(C)C3)CC2)cc2sccc21 (stereo not drawn)	0.44*
CCOC(=O)c1nnn(-c2nonc2N)c1CSc1cccc2cccnc12	0.99
CCn1c(C(=O)N2CCC(N3CCCCC3)CC2)cc2sc(Cl)cc21	1
CC1CCCN(S(=O)(=O)c2ccc(C(=O)Nc3nc(-c4ccccn4)cs3)cc2)C1 (stereo not drawn)	0.22*
CCOC(=O)c1cnc2c(C)cccc2c1Nc1ccc(C(=O)O)cc1	0.97
SMILES	CBX7 inh
Cc1ccn2c(-c3csc(Nc4ccccc4C)n3)c(C)nc2c1	1.1
CC1=C(C(=O)Nc2ccc(C)cn2)C(c2ccccc2C)C2=C(CCCC2=O)N1 (stereo not drawn)	1
Cc1ccc(NC(=O)c2ccc3c(c2)N(Cc2ccc(F)cc2)C(=O)CS3=O)c(Cl)c1 (stereo not drawn)	1.2
COc1cccc(NC(=O)C2(NS(=O)(=O)c3cccc4cccnc34)CCCCC2)c1	1
Cc1ccc2c(c1)-c1c(cnn1CC(=O)Nc1cccc(C)n1)CO2	1.1
Cc1ccc(Nc2ncc(F)c(Nc3ccc(C)cc3C)n2)c(C)c1	0.56
CCOc1ccc2nc(N3CCCC(C(=O)NCCCN4CCN(C)CC4)C3)sc2c1 (stereo not drawn)	0.44*
Cc1ccc(Cn2c(=O)c3cccnc3n(Cc3cccc(C(F)(F)F)c3)c2=O)cc1	1.1
CC1CCN(S(=O)(=O)c2ccc(C(=O)Nc3nc(-c4ccncc4)cs3)cc2)CC1	1
COc1ccccc1Nc1cc(C(F)(F)F)nc2c(OC)ccc(OC)c12	0.2*
O=C(Nc1nc(-c2ccc(F)c(F)c2)cs1)c1cccc(F)c1F	1.3
Cc1sc2nc(Cc3ccccc3)nc(Nc3cccc(C(F)(F)F)c3)c2c1C	1.1
Cc1cccc(OCCn2c(C3CC(=O)N(c4cccc(C)c4C)C3)nc3ccccc32)c1 (stereo not drawn)	0.69
CCc1ccc2oc(-c3cccc(NC(=O)c4ccc(OC)cc4)c3)nc2c1	1.2
CCCCN(CC)S(=O)(=O)c1ccc(C(=O)Nc2nnc(C3CC3)o2)cc1	0.037*
COC(=O)c1c[nH]n2c(=O)c(Cc3cccc(C)c3)c(C)nc12	1.1
CCc1ccc(N2CC(c3nc4ccccc4n3CC(=O)N(c3ccccc3)C(C)C)CC2=O)cc1 (stereo not drawn)	0.89
Cc1ccccc1NC(=O)c1cnc(Nc2nc3ccccc3o2)nc1C	0.17*
Cc1ccn2c(NC(=O)c3ccc4ccccc4c3)c(-c3ccccc3)nc2c1	0.98
COc1ccccc1C(=O)N1CC(=O)Nc2ccc(F)cc2C1c1ccccc1 (stereo not drawn)	1.1
Cc1ccn2c(NC(=O)C3CCCCC3)c(-c3ccc(F)cc3)nc2c1	1
Cc1ccccc1NCC(O)Cn1c(C)c(C)c2ccccc21 (stereo not drawn)	0.81
COc1ccc(CNc2ccc3c(c2)nc(C)n3Cc2ccccc2)cc1	0.35*
CCN(CC)CC(=O)Nc1c2c(nc3c1CCC3)CCC2	1
O=C(NCCCN1CCOCC1)c1cc(-c2ccco2)on1	0.95
c1ccc(C(c2ccccc2)c2nc(-c3cccnc3)no2)cc1	0.32*
Cc1ccc(C)c(-c2csc(Nc3ccc(F)cc3)n2)c1	0.94

From PubChem BioAssay
